# CtBP-E1A inh: inhibitors of CtBP/E1A interaction | AID 651724 | activity change, % (test concentration not listed) | AlphaScreen GST-E1A/His-CtBP binding, 1536-well; hits give low values | actives 0.49% (n = 340,000); in the data active = activity change below about -65%; inconclusive = mostly about -30% to -63%
#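 Protein mix (5X: 125 nM each GST-E1A, His-CtBP) was incubated with pinned compound 2 h at 37 deg C in dark, in 50 mM Tris pH 8.0 buffer with 300 mM NaCl. Glutathione donor and nickel acceptor beads followed; AlphaScreen signal read after 1 h.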
# DT40 TDP1 CPT: growth inhibition of DT40 Tdp1-/-;hTDP1 cells with camptothecin (screen for TDP1 inhibitors) | AID 686979 | Potency, µM (series often up to 46.2 µM), without a hit: at the top dose activity change, negative = growth inhibition, usual class: inhibitors | actives 12% (n = 420,000) | chicken DT40 Tdp1-/-;hTDP1 cells + 20 nM CPT, ATP luminescence, 48 h; note: potency is the fitted concentration of half-maximal effect; nearly all actives have a fitted effect of over 55% in size
#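 Chicken DT40 Tdp1-/- cells stably complemented with human TDP1 were seeded at 400 cells/well in medium containing 20 nM camptothecin, exposed to pin-transferred compounds, and grown at 37 °C for at least 48 hr. Viability was read as ATP luminescence.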
# TDP1 inh: inhibitors of human tyrosyl-DNA phosphodiesterase TDP1; Q9NUW8; AID 485290; recombinant TDP1, AlphaScreen DNA substrate cleavage; Potency, µM (series often up to 130 µM), for inactives: at the highest dose activity change, negative = inhibition, usual class: inhibitors; actives 0.28% (n = 350,000); note: potency is the fitted concentration of half-maximal effect; nearly all actives have a fitted effect of over 40% in size
# Target sequence (Q9NUW8 whole entry, looked up): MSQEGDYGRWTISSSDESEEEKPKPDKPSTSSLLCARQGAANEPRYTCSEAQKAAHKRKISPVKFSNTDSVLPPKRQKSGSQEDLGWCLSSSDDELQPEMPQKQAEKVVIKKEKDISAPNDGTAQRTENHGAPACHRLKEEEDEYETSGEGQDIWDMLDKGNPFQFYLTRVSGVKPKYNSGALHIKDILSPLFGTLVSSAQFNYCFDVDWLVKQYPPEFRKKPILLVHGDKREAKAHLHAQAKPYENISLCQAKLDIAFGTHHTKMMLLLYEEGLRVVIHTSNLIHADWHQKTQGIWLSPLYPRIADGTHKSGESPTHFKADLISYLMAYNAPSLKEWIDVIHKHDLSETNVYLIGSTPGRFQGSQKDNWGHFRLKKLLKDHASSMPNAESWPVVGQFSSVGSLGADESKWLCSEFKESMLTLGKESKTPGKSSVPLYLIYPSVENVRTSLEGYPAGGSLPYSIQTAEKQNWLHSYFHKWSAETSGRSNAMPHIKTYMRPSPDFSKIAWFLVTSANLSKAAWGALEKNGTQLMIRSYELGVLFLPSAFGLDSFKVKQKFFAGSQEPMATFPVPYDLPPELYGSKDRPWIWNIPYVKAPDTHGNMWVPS
#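 Tdp1 1 nM final; 15 min RT w/ cpd; substrate 15 nM, 5 min; beads 10 ug/ml, 10 min; AlphaScreen read. Neg ctrl: no enzyme.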
# Six1-Eya2 inh: blocks human Six1 binding to Eya2 | Q15475+O00167 | AlphaScreen GST-Six1/His-Eya2 binding, biochemical; hits give low values | activity change, % (test concentration not listed) | actives 0.56% (n = 360,000) | AID 651725; in the data active = activity change below about -65%; inconclusive = mostly about -30% to -63%
#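 AlphaScreen luminescence read after one hour at 37 °C in darkness. Pin-transferred compounds met GST-Six1 and His-Eya2 protein (5X stock 250 nM/500 nM) plus glutathione donor and Ni-chelate acceptor beads (5X, 50 ug/mL).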
# TDP1 cell noCPT: qHTS for Inhibitors of human tyrosyl-DNA phosphodiesterase 1 (TDP1): qHTS in cells in absence of CPT; DT40 Tdp1-/- hTDP1 cells, no CPT, ATP luminescence, 48 h; Potency, µM (series often up to 46.2 µM), for the others: at the highest dose activity change, negative = growth inhibition, usual class: inhibitors; actives 15% (n = 420,000); note: potency is the fitted concentration of half-maximal effect; nearly all actives have a fitted effect of over 55% in size
#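 Compound effects on proliferation are scored in DT40 Tdp1-/-;hTDP1 cells in the absence of CPT. ATP levels (CellTiter-Glo luminescence) are recorded after a ≥48 hr, 37 °C incubation.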
# IL-1B inflam inh: blocks inflammasome-driven IL-1 beta release; THP-1 LPS/ATP IL-1B secretion, AlphaLISA, 16 h; hits give low values; activity change, % at 57.5 µM; actives 4.7% (n = 360,000); AID 743279; in the data active = activity change below about -50%; inconclusive = mostly about -30% to -49%
#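 Secreted IL-1B measured by AlphaLISA bead assay after 16 h compound exposure of THP-1 cells; compounds (final up to 57.5 uM) added 1 h before LPS (250 ng/mL) and ATP (1.25 mM) stimulation; lower signal means less secretion.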
# * = called active by the depositor; ? = inconclusive; / = not tested or not shown; [ ] = remark or other dose. A selection: hits, their analogues and other compounds. The true share with any hit is near 18%. Unless noted, calls come from the whole dose curve; as a rule, active = well fitted curve in the direction sought with a large enough effect; inconclusive = small, poorly fitted or top-dose-only effect, or another doubt; inactive = no such curve, though single readings can be large; an effect the other way counts as inactive or inconclusive. % is set by controls: 0 for no effect and ±100 for the full control effect.
SMILES,CtBP-E1A inh,DT40 TDP1 CPT,TDP1 inh,Six1-Eya2 inh,TDP1 cell noCPT,IL-1B inflam inh
CCCc1ccc(C(=O)NNC(=O)c2ccc(Cl)cc2)cc1,-15.6,4.3%,7.3%,-0.9,-10.4%,-24.6
CCN(CC)CCNC(=O)c1ccc(-n2c(C)cc3c2CCCC3=O)cc1,-0.2,-0.7%,-5.3%,-12.3,-5.0%,16.1
O=C(Oc1ccccc1)N1CCC[C@@]2(CCN(c3ccccn3)C2)C1,/,-3.1%,/,/,-20.1%,/
Cc1nc(N2CCCCC2C)c2c(C)c(C(=O)Nc3cccc(C(F)(F)F)c3)sc2n1 (stereo unspecified),-5.2,?,-5.3%,17.1,?,-73.2*
Cc1nn(CC2CC2)c(=O)n1-c1ccc(C(C)C)cc1,4.1,1.1%,-2.6%,5.4,-18.2%,10.7
CC(=O)c1ccc(NC(=O)CSCCO)cc1,2.1,6.9%,-2.2%,3.0,-10.3%,7.5
Cc1cc(NCCCn2ccnc2)n2nc(-c3ccc(Cl)cc3)cc2n1,-6.8,-21.6%,4.7%,-14.7,?,-65.4*
C#CCOCCOCCOCCNc1nc(N2CCN(C(=O)CCCCCCCCCCNC(=O)[C@@H](CCC(=O)O)n3cc(CCCCCN)nn3)CC2)nc(N2CCN(C(=O)CCCCCCCCCCNC(=O)[C@H](CCCCN)n3cc(C[C@@H](C)CC)nn3)CC2)n1,-7.4,?,5.6%,-6.0,?,?
COc1cccc(CNCc2ccc(OC)c3ccccc23)c1OC,0.0,20.6µM*,/,0.0,16.4µM*,-84.1*
Cc1c(-c2cccc(NC(=O)c3ccco3)c2)nc2ncccn12,-1.5,5.2%,5.3%,-15.6,-22.8%,0.0
COc1cccc(CNC(=O)c2ccc(-n3c(C)cc4c3CCC(C)C4)cc2)c1 (stereo unspecified),/,?,6.2%,/,?,/
O=C(CNC(=O)c1ccco1)N=Nc1c(O)[nH]c2ccc([N+](=O)[O-])cc12,-10.7,19.7%,-3.2%,-5.5,-21.3%,-0.7
O=C(c1ccccc1)N(c1ccccc1)c1ccccc1O,-1.4,14.6µM*,/,-2.7,16.4µM*,20.4
Cc1[nH]c(=O)[nH]c(=O)c1CSCC(=O)OCC(=O)c1ccc(Br)cc1,/,1.5%,2.6%,6.9,-16.2%,?
CC1CCCN(S(=O)(=O)CCNC(=O)c2ccc3c(c2)OCO3)C1 (stereo unspecified),3.4,16.1%,0.3%,1.5,-1.2%,8.8
CCOC(=O)c1cc(-c2ccc(F)cc2)n(CCC(=O)NC2CCC(C)CC2)c1C (stereo unspecified),/,?,6.6%,/,16.4µM*,/
COc1ccc(NC(=O)CSc2nc3[nH]ncc3c(=O)[nH]2)cc1OC,4.5,-7.6%,-6.9%,-5.9,-3.0%,18.7
COc1ccc2c(c1)c1ncn(Cc3ccco3)c(=O)c1n2C,-29.2,-5.4%,10.4%,?,13µM*,-12.8
COc1cc(OC)cc(-c2nnc(SCC(=O)N3CCCC3)o2)c1,-0.9,6.2%,-2.0%,3.0,-26.8%,-5.9
O=c1c2ccccc2sn1-c1ccc(Cl)c(S(=O)(=O)N2CCOCC2)c1,/,1.41µM*,1.6%,/,3.16µM*,/
CN(C)C(CNC(=O)c1oc2ccccc2c1CSc1ncn[nH]1)c1ccco1 (stereo unspecified),0.0,?,-2.7%,-3.5,?,-10.9
O=C(C1=C[C@H](c2ccc(C(F)(F)F)cc2)C[C@H](OCc2ccc(CO)cc2)O1)N1CCN(Cc2ccc3c(c2)OCO3)CC1,-18.8,?,5.1%,-20.4,?,/
Cc1ccc(NC(=O)CCc2nnc3ccc(N4CCC(C)CC4)nn23)nc1,-2.2,-24.0%,4.4%,2.4,-3.0%,-53.5*
O=C(C[C@H]1CC[C@@H](NS(=O)(=O)c2ccccc2)[C@@H](CO)O1)NCc1ccc(Cl)c(Cl)c1,5.2,20.6µM*,/,7.8,20.6µM*,20.9
O=C(NC1CCCc2ccccc21)C1CCN(c2nnc(-n3cccc3)s2)CC1 (stereo unspecified),-14.5,23.1µM*,5.2%,-10.5,?,-25.8
SMILES,CtBP-E1A inh,DT40 TDP1 CPT,TDP1 inh,Six1-Eya2 inh,TDP1 cell noCPT,IL-1B inflam inh
Cc1ccc(S(=O)(=O)Nc2ccc3c(c2)C(=O)N([C@H](C)CO)C[C@H](C)[C@H](CN(C)C(=O)Nc2cccc4ccccc24)OCCCC[C@@H](C)O3)cc1,-2.5,20.6µM*,/,-12.4,14.6µM*,-2.3
O=C(Cc1ccccc1F)N1CCC(c2nc3c(nnn3Cc3ccc(F)cc3)c(=O)[nH]2)CC1,/,?,7.0%,/,?,/
CC(NC(=O)CCl)c1ccc(Cl)c(Cl)c1 (stereo unspecified),-6.1,16.4µM*,5.6%,1.9,18.4µM*,-102.9*
O=C1C2C3C=CC(C3)C2C(=O)N1c1ccc(Cc2ccncc2)cc1 (stereo unspecified),-0.2,?,1.0%,4.2,13µM*,17.2
COCCCNC(=O)CCc1c(C)nc2cc(-c3ccc(Cl)cc3)nn2c1C,/,18.4µM*,2.3%,/,?,/
Cc1ccc(S(=O)(=O)N(Cc2ccc(F)cc2)Cc2ccco2)cc1,17.8,-29.7%,-4.1%,26.9,?,-11.0
CCOC(=O)CNC(=O)c1ccc2[nH]c3ccccc3c2c1,/,?,8.2%,-2.8,?,-62.8*
O=C(CSc1ncnc2c1nnn2Cc1ccccc1)NC1CCCC1,8.3,4.0%,2.3%,11.8,-1.6%,?
COc1ccccc1OCC(=O)N(Cc1ccc(N(C)C)cc1)CC1CCCO1 (stereo unspecified),/,23.1µM*,7.0%,/,14.6µM*,/
Cc1nc(Cc2nnc(SCC(=O)N3CCN(c4ccccc4)CC3)o2)cs1,-2.0,-8.4%,-10.0%,5.2,-0.8%,-5.9
O=C(CSc1ccc(F)cc1)NC12CC3CC(CC(C3)C1)C2,5.6,?,0.0%,9.0,?,?
CCn1cc(C(=O)NCc2ccco2)c(=O)c2cc(S(=O)(=O)N3CCCCCC3)ccc21,-14.5,20.6µM*,9.8%,-14.3,?,-28.2

# Bioassay records: PubChem BioAssay, National Center for Advancing Translational Sciences (NCATS)
